Results reported in publication PMC5540273 (PLoS ONE, 2017).

What was measured:
Conditions in all cases: concentration: 1 μM, replicates: in singlicate; n = 1
DCAMKL2 = tested on: T1, DCAMKL2
T1 construct: gene DCLK2

DCAMKL3 = tested on: T2, DCAMKL3
T2 construct: gene DCLK3

DDR1 = tested on: DDR1
DDR2 = tested on: DDR2
DLK = tested on: T3, DLK
T3 construct: gene MAP3K12

DMPK2 = tested on: T4, DMPK2
T4 construct: gene CDC42BPG

DMPK = tested on: DMPK
DRAK1 = tested on: T5, DRAK1
T5 construct: gene STK17A

DRAK2 = tested on: T6, DRAK2
T6 construct: gene STK17B

DYRK1A = tested on: DYRK1A
DYRK1B = tested on: DYRK1B
DYRK2 = tested on: DYRK2
EGFR = tested on: EGFR
EIF2AK1 = tested on: EIF2AK1
EPHA1 = tested on: EPHA1
EPHA2 = tested on: EPHA2
EPHA3 = tested on: EPHA3
EPHA4 = tested on: EPHA4
EPHA5 = tested on: EPHA5
EPHA6 = tested on: EPHA6
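Note: KINOMEscan kinase panel screen.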

SMILES	%Inh (DCAMKL2) [%]	%Inh (DCAMKL3) [%]	%Inh (DDR1) [%]	%Inh (DDR2) [%]	%Inh (DLK) [%]	%Inh (DMPK2) [%]	%Inh (DMPK) [%]	%Inh (DRAK1) [%]	%Inh (DRAK2) [%]	%Inh (DYRK1A) [%]	%Inh (DYRK1B) [%]	%Inh (DYRK2) [%]	%Inh (EGFR) [%]	%Inh (EIF2AK1) [%]	%Inh (EPHA1) [%]	%Inh (EPHA2) [%]	%Inh (EPHA3) [%]	%Inh (EPHA4) [%]	%Inh (EPHA5) [%]	%Inh (EPHA6) [%]
CN(c1ccc(NC(=O)N2CCN(CCCN3CCOCC3)CC2)cc1)c1ccnc(Nc2ccc(CS(C)(=O)=O)cc2)n1.Cl [GW830899]	0	5	36	54	24	0	0	0	13	0	0	0	48	0	48	22	0	4	0	0
COc1cccc(NC(=O)NCCNc2ccnc(Nc3ccc(F)cc3)n2)c1 [GSK1379879]	0	0	7	1	21	0	0	0	31	10	25	0	43	0	52	27	0	0	0	0
Cl.Cl.NCC(NC(=O)c1cc(-c2cccnc2)c(-c2ccnc3[nH]ccc23)s1)c1ccccc1 (stereo not drawn) [GSK1323434]	9	0	11	55	34	51	79	19	0	48	17	33	72	0	4	10	40	0	0	2
O=C(O)C(F)(F)F.O=c1[nH]ccc2nc(N[C@@H]3CCNC3)nc(Nc3ccc4c(c3)S(=O)(=O)CC4)c12 [GSK2181306]	84	98.4	0	5	72	45	97.5	99.5	92.1	35	81	52	33	4	12	7	93.9	16	0	16
COC(=O)Nc1nc2cc(Oc3ccc(NC(=O)Nc4cccc(SC)c4)cc3)ccc2[nH]1.Cl [GW697999]	6	29	100	98.7	32	0	0	8	0	12	0	7	29	0	59	88	15	64	26	92.6
O=C(Nc1n[nH]c2nc(-c3ccccc3O)ccc12)C1CC1 [SB-711880]	0	0	1	0	32	0	0	3	0	9	56	14	27	0	0	4	30	0	5	0
COc1cccc2c(-c3ccncc3)c(-c3ccc(F)cc3)nn12 [GW468513]	0	0	96.2	90	46	98.9	0	0	0	15	0	0	71	0	5	17	0	18	0	41
COc1ccc(NC(=O)c2ccoc2)cc1-c1ccc(C(=O)NCC2CC2)cc1 [GW810437]	17	12	0	50	0	0	1	6	7	0	8	21	0	0	0	0	15	0	0	0
COc1ccc(C)c(Nc2ccnc(Nc3ccc(-c4cnc[nH]4)cc3)n2)c1.Cl [GW784041]	3	27	52	70	10	5	0	0	0	0	0	0	28	0	62	45	3	31	4	12
